Laboratory results reported in PubChem BioAssay AID1159580 (chemical genetic matrix, 2015).
“And” between values parts separate entries of the source, which are not always exact repeats. Equal values may be shown once. In all, about 5,500 compounds went through this assay and about 2,000 (36%) were called active. About 18% were inconclusive and are not listed. Rule as the data show it: active = normalized growth mostly below about 0.91 (no sharp cut-off); inconclusive = no clear call, values can overlap the other calls; inactive = mostly above about 0.92. Some of the results follow.

Assay: chemical genetic growth profiling, strain panel (AID 1159580);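 also: tested at 20 µM; growth read once vehicle control cultures reached saturation at 30 °C; 1 = growth at the plate median or of vehicle wells; lower values mean less growth of the strain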
Conditions: S. cerevisiae deletion strains, growth OD

Measured: normalized growth

COc1cc2c(cc1OC)C(C)NCC2 (stereo unspecified)
inactive: locus YAL013W, strain DEP1, hits give low values 0.996 | locus YAL021C, strain ccr4, hits give low values 0.967 | locus YAL026C, strain drs2, hits give low values 0.959 | locus YAL030W, strain snc1, hits give low values 0.985 | locus YBL061C, strain skt5, hits give low values 0.97 | locus YBR009C, strain hhf1, hits give low values 0.965 | locus YBR021W, strain FUR4, hits give low values 0.995 | locus YBR023C, strain chs3, hits give low values 0.957 | locus YBR171W, strain sec66, hits give low values 0.958 | locus YBR229C, strain ROT2, hits give low values 0.995 | locus YBR231C, strain swc5, hits give low values 0.982 | locus YBR279W, strain paf1, hits give low values 0.989 | locus YCL011C, strain gbp2, hits give low values 0.979 | locus YCL016C, strain dcc1, hits give low values 1 | locus YCL029C, strain bik1, hits give low values 0.979 | locus YCL069W, strain vba3, hits give low values 0.962 | locus YCR088W, strain abp1, hits give low values 0.982 | locus YDL005C, strain med2, hits give low values 0.976 | locus YDL035C, strain GPR1, hits give low values 1 | locus YDL040C, strain nat1, hits give low values 0.984 | locus YDL074C, strain BRE1, hits give low values 1 | locus YDL101C, strain DUN1, hits give low values 0.996 | locus YDL185W, strain tfp1, hits give low values 0.986 | locus YDL192W, strain arf1, hits give low values 0.98 | locus YDR001C, strain nth1, hits give low values 0.988 | locus YDR069C, strain doa4, hits give low values 0.921 | locus YDR101C, strain arx1, hits give low values 0.979 | locus YDR137W, strain rgp1, hits give low values 0.977 | locus YDR150W, strain NUM1, hits give low values 1.01 | locus YDR159W, strain sac3, hits give low values 0.927 | locus YDR162C, strain NBP2, hits give low values 1.02 | locus YDR195W, strain ref2 0.963 | locus YDR297W, strain sur2, hits give low values 1 | locus YDR318W, strain mcm21, hits give low values 0.986 | locus YDR334W, strain swr1, hits give low values 0.951 | locus YDR335W, strain msn5, hits give low values 0.971 | locus YDR388W, hits give low values 0.978 | locus YDR392W, strain spt3, hits give low values 0.992 | locus YDR502C, strain sam2, hits give low values 0.981 | locus YEL003W, strain gim4, hits give low values 0.976 | locus YEL037C, strain rad23, hits give low values 0.968 | locus YEL061C, strain CIN8 (second series), hits give low values 0.966 | locus YEL061C, strain CIN8, hits give low values 0.995 | locus YER015W, strain faa2, hits give low values 0.976 | locus YER016W, strain bim1, hits give low values 0.983 | locus YER110C, hits give low values 0.963 | locus YER111C, strain swi4, hits give low values 0.959 | locus YER155C, strain BEM2 (second series), hits give low values 0.985 | locus YER155C, strain BEM2, hits give low values 0.99 | locus YER167W, strain BCK2, hits give low values 0.994 | locus YFR010W, strain ubp6, hits give low values 0.945 | locus YGL078C, strain dbp3, hits give low values 0.982 | locus YGL086W, strain mad1, hits give low values 0.982 | locus YGL167C, strain pmr1, hits give low values 0.969 | locus YGL173C, strain kem1, hits give low values 0.97 | locus YGL227W, strain vid30, hits give low values 0.985 | locus YGL240W, strain doc1, hits give low values 0.986 | locus YGL248W, strain PDE1, hits give low values 1 | locus YGL253W, strain hxk2, hits give low values 0.961 | locus YGR078C, strain PAC10, hits give low values 1.02 | locus YGR135W, strain pre9, hits give low values 0.959 | locus YGR252W, strain gcn5, hits give low values 0.996 | locus YHR013C, strain ard1, hits give low values 0.961 | locus YHR027C, strain rpn1, hits give low values 0.976 | locus YHR030C, strain SLT2, hits give low values 0.993 and 1.04 | locus YHR079C, strain IRE1 (second series), hits give low values 0.979 | locus YHR079C, strain IRE1, hits give low values 1.03 | locus YHR094C, strain hxt1, hits give low values 0.985 | locus YHR129C, strain ARP1, hits give low values 1 | locus YHR142W, strain chs7, hits give low values 0.988 | locus YHR200W, strain rpn10, hits give low values 0.98 | locus YIL066C, strain RNR3, hits give low values 1.02 | locus YIL073C, strain SPO22, hits give low values 1.02 | locus YIL125W, strain kgd1, hits give low values 0.981 | locus YIR030C, strain dcg1, hits give low values 0.976 | locus YJL092W, strain hpr5, hits give low values 0.936 | locus YJL095W, strain BCK1 (second series), hits give low values 0.969 | locus YJL095W, strain BCK1, hits give low values 1.02 and 0.99 | locus YJL115W, strain asf1, hits give low values 0.951 | locus YJL129C, strain trk1, hits give low values 0.948 | locus YJL134W, strain LCB3, hits give low values 0.988 | locus YJL154C, strain vps35, hits give low values 0.974 | locus YJL164C, strain tpk1, hits give low values 1.01 | locus YJL166W, strain qcr8, hits give low values 0.977 | locus YJL168C, strain set2, hits give low values 0.978 | locus YJL187C, strain SWE1 (second series), hits give low values 1.01 | locus YJL187C, strain SWE1, hits give low values 0.961 | locus YJR043C, strain POL32, hits give low values 1.02 | locus YJR066W, strain TOR1, hits give low values 0.966 | locus YJR075W, strain HOC1, hits give low values 1.02 | locus YKL009W, strain mrt4, hits give low values 0.984 | locus YKL068W, hits give low values 0.98 | locus YKL085W, strain MDH1 (second series), hits give low values 1.01 | locus YKL085W, strain MDH1, hits give low values 1.01 | locus YKL160W, strain elf1, hits give low values 1.01 | locus YKL190W, strain CNB1, hits give low values 1 | locus YKR001C, strain vps1, hits give low values 0.982 | locus YKR026C, strain gcn3, hits give low values 0.974 | locus YKR091W, strain srl3, hits give low values 0.987 | locus YLL001W, strain dnm1, hits give low values 0.977 | locus YLL026W, hits give low values 0.986 | locus YLL041C, strain sdh2, hits give low values 0.963 | locus YLR027C, strain aat2, hits give low values 0.966 | locus YLR039C, strain RIC1, hits give low values 1.02 | locus YLR058C, strain SHM2, hits give low values 0.996 | locus YLR102C, strain apc9, hits give low values 0.991 | locus YLR113W, strain HOG1, hits give low values 1.01 | locus YLR221C, strain rsa3, hits give low values 0.989 | locus YLR258W, strain gsy2, hits give low values 0.978 | locus YLR262C, strain YPT6 (second series), hits give low values 0.964 | locus YLR262C, strain YPT6, hits give low values 1.05 | locus YLR268W, strain sec22, hits give low values 0.987 | locus YLR320W, strain mms22, hits give low values 0.997 | locus YLR330W, strain CHS5, hits give low values 0.991 | locus YLR342W, strain FKS1 (second series), hits give low values 0.999 | locus YLR342W, strain FKS1, hits give low values 0.982 | locus YLR357W, strain rsc2, hits give low values 0.94 | locus YLR370C, strain arc18, hits give low values 0.955 | locus YLR371W, strain rom2, hits give low values 0.98 | locus YLR384C, strain iki3, hits give low values 0.996 | locus YLR418C, strain cdc73, hits give low values 0.98 | locus YML016C, strain PPZ1, hits give low values 0.988 | locus YML032C, strain rad52, hits give low values 0.978 | locus YML120C, strain ndi1, hits give low values 0.989 | locus YML124C, strain tub3, hits give low values 0.986 | locus YMR058W, strain fet3, hits give low values 0.972 | locus YMR078C, strain ctf18, hits give low values 0.981 | locus YMR125W, strain sto1, hits give low values 0.933 | locus YMR129W, hits give low values 0.985 | locus YMR205C, strain PFK2, hits give low values 0.989 | locus YMR223W, strain ubp8, hits give low values 0.977 | locus YMR231W, strain pep5, hits give low values 0.964 | locus YMR307W, strain GAS1, hits give low values 1.03 | locus YNL067W, strain RPL9B, hits give low values 1.02 | locus YNL071W, strain lat1, hits give low values 0.981 | locus YNL128W, strain TEP1, hits give low values 0.998 | locus YNL153C, strain GIM3, hits give low values 1.02 | locus YNL183C, strain NPR1, hits give low values 0.974 | locus YNL209W, strain ssb2, hits give low values 0.976 | locus YNL233W, strain BNI4, hits give low values 1.02 | locus YNL248C, strain rpa49, hits give low values 0.955 | locus YNL250W, strain rad50, hits give low values 0.972 | locus YNL271C, strain bni1, hits give low values 0.985 | locus YNL298W, strain CLA4, hits give low values 0.972 | locus YNL307C, strain MCK1, hits give low values 0.978 | locus YNL322C, strain KRE1 (second series), hits give low values 0.95 | locus YNR049C, strain mso1, hits give low values 0.952 | locus YNR052C, strain pop2, hits give low values 0.974 | locus YOL012C, strain htz1 0.939 | locus YOL147C, strain pex11, hits give low values 0.989 | locus YOR001W, strain rrp6, hits give low values 0.951 | locus YOR061W, strain CKA2, hits give low values 0.992 | locus YOR069W, strain VPS5, hits give low values 0.987 | locus YOR070C, strain gyp1, hits give low values 0.986 | locus YOR080W, strain dia2, hits give low values 0.982 | locus YOR083W, strain WHI5, hits give low values 1.02 | locus YOR106W, strain vam3, hits give low values 0.998 | locus YOR136W, strain idh2, hits give low values 0.976 | locus YOR144C, strain elg1, hits give low values 0.985 | locus YOR184W, strain ser1, hits give low values 0.998 | locus YOR231W, strain MKK1, hits give low values 1.02 | locus YOR265W, strain rbl2, hits give low values 0.977 | locus YOR270C, strain vph1, hits give low values 0.949 | locus YOR290C, strain snf2, hits give low values 0.997 | locus YOR316C, strain cot1, hits give low values 0.99 | locus YPL051W, strain arl3, hits give low values 0.972 | locus YPL078C, strain atp4, hits give low values 1 | locus YPL106C, strain sse1, hits give low values 0.957 | locus YPL240C, strain hsp82, hits give low values 0.964 | locus YPL241C, strain CIN2, hits give low values 1 | locus YPL256C, strain CLN2, hits give low values 1.03 | locus YPR119W, strain clb2, hits give low values 0.97 | locus YPR141C, strain kar3, hits give low values 0.987 | locus YPR163C, strain tif3, hits give low values 0.994 | locus YPR167C, strain met16, hits give low values 0.964 | strain wtn01, hits give low values 0.96
